Consider 14 molecules from PubChem BioAssay (NCI).

What all share (experiment): NCI-60 one-dose screen, 48 h (100 = growth as untreated, 0 = no growth, -100 = all killed)
What all share (settings): 10 µM unless noted

The subject of assay [1] is NCI-H23 lung.
Assay [2] deals with NCI-H226 lung.
Assay [3] relates to NCI-H322M lung.
Assay [4] deals with HOP-62 NSCLC.
Assay [5] relates to NCI-H460 lung.
Assay [6] deals with HOP-92 NSCLC.
In assay [7] the test system is NCI-H522 lung.
In assay [8] the test system is 786-0 renal.
Assay [9] concerns COLO 205 colon.
Assay [10] concerns A549/ATCC NSCLC.

This is part of a sample that, as a whole, favours compounds with a hit. Of some 83,000 tested, about 20% had one in any assay.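 The endpoint reported here, percent growth, reads 100 for growth as untreated, 0 for no net growth and -100 for all cells dead.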 Unmarked numbers belong to inactive results. Active and inactive are the calls of the source. The calls were made as follows: active = growth percent below 10; inactive = the rest.

On to `CC12CCC=CC1CCC1C2CCC2(C)C(c3ccc(=O)oc3)CCC12O` (stereo not drawn), for which the growth in [1] is -64% (active); in assay [2], -92.3% (active); in assay [3], -22.5% (active); in assay [4], -71.9% (active); in assay [5], -69.3% (active); in assay [6], -10.7% (active). Also, the growth in assay [7] is -27.9% (active); in assay [8], -51.1% (active); in assay [9] it was -50.9% (active).

With `O=C1CNC(c2ccccc2)c2cc(Cl)ccc2N1` (stereo not drawn), the growth in assay [1] was 93.7%; in assay [2] it was 89.6%; in assay [3], 95.5%; in assay [4], 92%; in [5] it was 110%; in assay [6], 107%. Also, the growth was 69.3% in [7], 109% in assay [8] and 116% in [9].

With `O=C1NC(=O)C(=Cc2cn(CCCCCCn3c4ccccc4c(=O)c4ccccc43)c3ccccc23)C(=O)N1`, the growth in assay [1] is 82.5%; in assay [2], 67.2%; in assay [3], 85.8%; in [4], 86.7%; in assay [5] it was 34.2%; in [6], 96.1%. Besides, the growth in assay [7] is 73.3%; in assay [8], 96.8%; in assay [9] it was 92.3%.

Turning to `COc1cc([C@@H]2c3cc4c(cc3[C@H](OC(C)=O)[C@H]3COC(=O)[C@H]23)OCO4)cc(OC)c1OC`, the growth in assay [1] is 25%; in assay [2], 76.4%; in assay [3], 42.7%; in assay [4] it was 37.8%; in assay [5], 9.09% (active); in assay [6], 32.8%. Besides, the growth in [7] was -4.13% (active); in assay [10] it was 19.5%; in assay [8] it was 20.5%; in assay [9] it was -27.9% (active).

Take `CCOC(=O)[C@@H](C)C[C@H](Cc1ccccc1)NC(=O)c1csc([C@@H](C[C@H](C(C)C)N(C)C(=O)[C@@H](NC(=O)[C@H]2CCCCN2C)C(C)(C)CC)OC(C)=O)n1`: the growth is 26.9% in assay [1]; -41.7% (active) in assay [2]; 34.4% in [3]; 18.8% in [4]; -10.1% (active) in assay [5]; 16% in [6]. The growth in [7] was -32.8% (active); in assay [8], 1.55% (active); in assay [9], -62.6% (active).

For the molecule `O=C([O][Hg][c]1ccccc1)c1ccccc1`, the growth in assay [1] is 1.89% (active); in assay [2], 96.4%; in [3], 67.7%; in assay [4], -33.7% (active); in [5], 11.7%; in [6], -61.3% (active). Also, the values for the growth in assay [7], in assay [8] and in assay [9] were -64.1% (active), -93.8% (active) and -70% (active), respectively.

With `COc1ccc(/C=C\c2cc(OC)c(OC)c(OC)c2)cc1OCC(=O)Nc1nc2ccc(F)cc2s1`, the growth in assay [1] is 34.4%; in [2], 42.4%; in assay [3], 70.8%; in assay [4], 51%; in assay [5], 23.9%; in assay [6], 57.7%. Further, the results for the growth in assay [7], in [8] and in assay [9] were 6.14% (active), 65% and 32.3%, respectively.

`NC(=O)c1c(Br)n(C2OC(CO)C(O)C2O)c2ncnc(N)c12` (stereo not drawn): the growth in [1] was 9.8% (active); in assay [2], 54.1%; in assay [3], 21.7%; in [4], 12%; in assay [5], 11.8%; in assay [6], 3.71% (active). In addition, the growth is -18.7% (active) in assay [7], 25.9% in assay [8] and -12.9% (active) in [9].

Take `Cc1cnc(/C=C/C(=O)O)cc1-c1cc2c(cc1C)C(C)(C)CCC2(C)C`: the growth in assay [1] is 79.2%; in assay [2], 82.8%; in [3], 110%; in assay [4] it was 94.4%; in assay [5], 85.8%; in [6], 56.8%. The growth in assay [7] was 65.8%; in assay [8] it was 76.5%; in [9], 102%.

For the molecule `COC(=O)C1OC(Oc2ccc(N(CCCl)CCCl)cc2)C(OC(C)=O)C(OC(C)=O)C1OC(C)=O` (stereo not drawn), the growth in assay [1] was 92.9%; in assay [2], 96.7%; in [3] it was 108%; in assay [4] it was 94.4%; in assay [5] it was 29.3%; in assay [6] it was 78%. Also, the growth is 67.9% in [7], 75.9% in assay [10], 75% in assay [8] and 95.3% in [9].

On to `COc1ccc2c(c1)c(-c1nc(-c3c[nH]c4ncccc34)cs1)cn2CCCCN1CCCCC1`, for which the growth in assay [1] was 1.32% (active); in assay [2], 39.6%; in [3], -20.2% (active); in [4], -75.5% (active); in assay [5] it was -69.8% (active); in assay [6], 20.5%. The growth in assay [7] is -68.8% (active); in assay [10], -65.9% (active); in [8] it was -90% (active); in assay [9] it was -76.2% (active).

In the case of `COC1=CC(=O)O[C@@H](/C=C/c2ccc3c(c2)OCO3)C1`, the growth in assay [1] was 117%; in [2] it was 92.8%; in assay [3] it was 97.5%; in [5], 118%; in [6], 60.9%; in [7], 98.3%. For the same molecule, the growth is 97% in assay [10], 112% in assay [8] and 125% in assay [9].

With `O=C1C(Cl)=C(N2CCOCC2)C(=O)c2ccccc21`, the growth in assay [1] is 85.2%; in assay [2], 104%; in assay [3] it was 122%; in assay [5] it was 101%; in assay [6], -75.2% (active); in assay [7], 75.1%. Further, the growth in [10] was 101%; in assay [8], 111%; in [9] it was 106%.

Turning to `O=C(CCCC1CCCCC1)OCC(Cl)(Cl)Cl`, the growth is 94.3% in [1]; 99% in assay [2]; 104% in [3]; 101% in [5]; 77.5% in [6]; 96.2% in assay [7]. Moreover, the growth in assay [8] is 102%; in assay [9] it was 101%.
